Most compounds without a hit are left out; they make up all but 2.5% or so of the library.
Cruzain noTriton: qHTS Assay for Promiscuous and Specific Inhibitors of Cruzain (without detergent) | purified cruzain, Z-FR-AMC fluorescence, no detergent | Potency, µM, actives largely listed as inhibitors | actives 2.3% (n = 200,000); also: nearly all actives have a fitted effect of over 40% in size
Target sequence (P25779 123-467 limits assumed): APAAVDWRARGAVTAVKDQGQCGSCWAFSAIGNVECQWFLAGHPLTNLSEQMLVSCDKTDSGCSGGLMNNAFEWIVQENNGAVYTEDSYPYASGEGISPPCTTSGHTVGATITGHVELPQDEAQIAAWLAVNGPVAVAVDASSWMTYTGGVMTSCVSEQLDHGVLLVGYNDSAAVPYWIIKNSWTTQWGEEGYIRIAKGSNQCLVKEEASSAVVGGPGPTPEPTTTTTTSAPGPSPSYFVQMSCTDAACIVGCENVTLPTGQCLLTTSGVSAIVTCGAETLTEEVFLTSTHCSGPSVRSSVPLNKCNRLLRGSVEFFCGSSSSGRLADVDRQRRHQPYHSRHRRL
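Detergent-free condition (0.00005% Triton X-100) in acetate buffer pH 5.5 with DTT. 1.5 nM enzyme and compound were pre-mixed 15 min, then 2 uM Z-FR-AMC substrate added; reaction progress from fluorescence change between first and third reads (60 s).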
Cruzain Triton: qHTS Assay for Promiscuous and Specific Inhibitors of Cruzain (with detergent). Cruzipain (Trypanosoma cruzi), P25779. purified cruzain, Z-FR-AMC fluorescence, 0.01% Triton. Potency, µM, hits mostly inhibitors. actives 0.43% (n = 200,000). AID 1478, 2009; also: nearly all actives have a fitted effect of over 40% in size
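Compounds were screened in titration against cruzain (1.5 nM) with 0.01% Triton X-100 to counter colloidal aggregation. Activity was the AMC fluorescence increase over 60 s after adding 2 uM Z-FR-AMC at pH 5.5.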
Papain inh: qHTS Assay for Inhibitors of Papain: Counterscreen for Cruzain Assay; actives 41% (n = 410); Potency, µM, actives largely listed as inhibitors; purified papain, Z-FR-AMC fluorescence cleavage; shares compounds with Cruzain Triton; also: nearly all actives have a fitted effect of over 35% in size
Target sequence (P00784 whole entry, looked up): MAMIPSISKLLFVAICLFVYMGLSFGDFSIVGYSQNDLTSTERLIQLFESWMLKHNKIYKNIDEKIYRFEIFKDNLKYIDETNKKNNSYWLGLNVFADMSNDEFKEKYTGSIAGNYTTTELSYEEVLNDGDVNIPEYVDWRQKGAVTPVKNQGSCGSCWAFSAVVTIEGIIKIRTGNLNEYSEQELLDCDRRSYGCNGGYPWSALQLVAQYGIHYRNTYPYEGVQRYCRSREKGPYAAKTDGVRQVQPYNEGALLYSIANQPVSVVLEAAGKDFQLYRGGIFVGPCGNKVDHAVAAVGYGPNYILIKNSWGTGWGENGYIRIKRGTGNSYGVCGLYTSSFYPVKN
Each line names hits and unclear results; the compound was inactive in the other large screens (follow-up assays come after a bar, where shown). Calls follow the shape of the dose curve; as a rule, active = well fitted curve in the direction sought with a large enough effect; inconclusive = small, poorly fitted or top-dose-only effect, or another doubt; inactive = no such curve, though single readings can be large; an effect the other way counts as inactive or inconclusive.

COc1ccc(-c2nc3c(=O)n(C)c(=O)nc-3n(C)n2)cc1	none (no result: Cruzain noTriton, Cruzain Triton) | Papain inh inactive
CCN(CC)c1nc(C#N)nc(N2CCOCC2)n1	none (no result: Cruzain noTriton, Cruzain Triton) | Papain inh 1µM
CCOC(=O)c1cc2c(=O)n3ccccc3nc2n(CC2CCCO2)c1=NC(=O)c1ccc(OCC)cc1 (centres undefined)	none
CCCN(C(=O)Cn1nc(Cc2cccnc2)c2ccccc2c1=O)c1ccc(C(C)C)cc1	Cruzain noTriton inconclusive
Cc1ccccc1NC(=O)CSc1nc2cc3c(cc2cc1C)CCC3	none
CC(=O)Nc1nonc1-c1nnc(SCc2ccc(F)cc2Cl)n1C	none
O=C(Cc1ccc(Cl)cc1)Nc1ccc2oc(-c3ccccc3F)nc2c1	Cruzain noTriton 7.94µM
CCn1nc(-c2ccccc2C)nc2c(=O)n(C)c(=O)nc1-2	none (no result: Cruzain noTriton, Cruzain Triton) | Papain inh inactive
CCOc1ccc(C(=O)c2oc3ccccc3c2NC(=O)c2cc(=O)c3ccc(C)cc3o2)cc1	none
COc1ccc(C2C=C(c3ccc(F)cc3)Nc3nc(-c4ccc(Cl)cc4)nn32)cc1 (centres undefined)	none
Cc1ccc(S(=O)(=O)Oc2ccccc2/C=N/NC(=O)c2nn(C)cc2[N+](=O)[O-])cc1	none
CCSc1nnc(NC(=O)/C=C/c2ccc3c(c2)OCO3)s1	Cruzain noTriton 16µM, Cruzain Triton 16µM | Papain inh inactive
COc1ccc(NS(=O)(=O)c2cc([N+](=O)[O-])ccc2N/N=C\c2c(C)[nH]c3ccccc23)cc1	Cruzain noTriton inconclusive
CCc1ccc(C(=O)c2cn(CC(=O)Nc3ccc4c(c3)OCO4)c3ccc(F)cc3c2=O)cc1	Cruzain noTriton inconclusive
Cn1nc(-c2cccnc2)nc2c(=O)n(C)c(=O)nc1-2	none (no result: Cruzain noTriton, Cruzain Triton) | Papain inh inactive
Fc1ccccc1-n1ncc2c1ncn1nc(-c3ccccc3Cl)nc21	none
COc1ccc(OC)c(S(=O)(=O)Nc2cc3c(C(C)=O)c(C)oc3c3ccccc23)c1	none
Cc1cc(O)c(C(c2ccccc2Cl)N2CCN(c3ccccc3)CC2)c(=O)n1Cc1ccco1 (centres undefined)	Cruzain noTriton inconclusive
CSCCC(NC(=O)c1ccccc1)C(=O)Nc1ccc(C)cc1 (centres undefined)	none
O=C(OCC(=O)N1CCc2ccccc21)c1cccc(S(=O)(=O)N2CCCc3ccccc32)c1	Cruzain noTriton inconclusive
Cc1cccc(/C=C\c2nc3ccccc3c(=O)[nH]2)c1	Cruzain noTriton inconclusive
Cc1ccc(-c2nc(CNC(=O)Nc3ccccc3)c(C)o2)cc1	none
CCOC(=O)c1c(-c2ccccc2)oc2ccc(NS(=O)(=O)c3ccc(C)cc3)cc12	Cruzain noTriton inconclusive
CN1CCc2nc3sc(C(=O)Nc4ccccc4C(F)(F)F)c(N)c3cc2C1	none
O=[As](O)(O)c1ccc(Cc2ccc([As](=O)(O)O)cc2)cc1	Cruzain noTriton inconclusive
CCCc1cc(=O)[nH]c(SCc2nc(-c3ccc(OCC)cc3)no2)n1	none
S=C(c1ccc(-c2cc(Cl)ccc2Cl)o1)N1CCOCC1	none
COc1ccc(NC(=O)/C=C/c2cc(Br)ccc2OC)cc1	none
Cc1c(NC(=O)CSc2ccc(Cl)cc2)cccc1-c1nc2cc(Cl)ccc2o1	Cruzain noTriton 25.1µM
COc1ccc2nc(SCC(N)=O)[nH]c2c1	none
Nc1nc(-c2ccco2)c(-c2ccco2)s1	none
CC(C)CC(NC(=O)C(CC(C)C)NC(=O)OC(C)(C)C)C(N)=O (centres undefined)	Cruzain noTriton 16µM, Cruzain Triton inconclusive
Cc1cc(NC(=O)CSc2ccc(-c3nc4cc(C)c(C)cc4[nH]3)cn2)no1	Cruzain noTriton inconclusive
Cc1ccc(-c2csc(N(CCc3ccccc3)C(=O)COc3ccccc3)n2)cc1	none
CC1=C(C(=O)Nc2ccc(C)cc2C)C(c2ccccc2)n2ncc(C(=O)Nc3ccccc3)c2N1 (centres undefined)	Cruzain noTriton inconclusive
Cc1nn(C(=O)c2ccco2)c(C)c1CN1C(=O)c2ccccc2C1=O	none
COc1ccc(NC(=O)c2cn(CC(C)C)c(=O)c3cc(OC)c(OC)cc23)cc1Cl	none
CC(=O)N1CCc2cc(Br)cc(S(=O)(=O)N3CCN(c4cc(C)ccc4C)CC3)c21	none
CN1N/C(=C\c2ccccc2)N=C2C(=O)N(C)C(=O)N=C21	none (no result: Cruzain noTriton, Cruzain Triton) | Papain inh inactive
CCc1ccc2[nH]c(=O)c(CN(Cc3cccnc3)Cc3nnnn3Cc3ccccc3)cc2c1	none (no result: Cruzain noTriton, Cruzain Triton) | Papain inh inactive
CCCN(CCC)CCNC(=O)c1cc2c(=O)oc3ccc(C)cc3c2s1	none
Cc1nn2c(=O)cc(COc3ccc(/C=C(\C#N)C(=O)Nc4ccccc4)cc3Cl)nc2s1	none
CCOc1ccc(NC(=O)C2CCCN(S(=O)(=O)c3c(C)noc3/C=C/N(C)C)C2)cc1 (centres undefined)	Cruzain noTriton inconclusive
COc1ccc(C)cc1NC1(c2ccccc2)C(=O)c2ccccc2C1=O	Cruzain noTriton inconclusive
CCOC(=O)CSc1nc2ccc(NC(=O)COc3ccccc3C)cc2s1	none
O=C(NCCc1ccccc1)c1ccc2c(c1)N(Cc1ccc(F)cc1)C(=O)CS2	none
CC(C)(C)NC(=O)Cc1ccc(S(=O)(=O)N2CCCC2)s1	none
COc1ccc(CCNC(=O)CN(c2ccccc2)S(=O)(=O)N(C)C)cc1	none
CCc1ccc(NC(=O)CN(Cc2ccccc2)S(=O)(=O)c2ccc3nc(C)sc3c2)cc1	Cruzain noTriton inconclusive
Cc1ccc(CNc2ncnc3c2nnn3C)cc1	none
CCCc1ccc(Oc2coc3cc(OCC(=O)Nc4ccccc4C)ccc3c2=O)cc1	none
CCOC(=O)CN1C(=O)C(O)(CC(=O)c2cc(OC)ccc2OC)c2ccccc21 (centres undefined)	none
O=C(c1cccc([N+](=O)[O-])c1)N1c2nc(-c3ccco3)nn2C2(CCCCC2)[C@@H]2CCCC[C@@H]21	none
CC1CCCN(S(=O)(=O)c2cc3c4c(c2)CC(=O)N4CCC3)C1 (centres undefined)	none
O=S(=O)(Nc1nc2ccccc2nc1N1CCc2ccccc2C1)c1ccc(Cl)cc1	none
O=C(c1cccc(F)c1)N1CCC[C@@]2(CCN(C(c3ccccc3)c3ccccc3)C2)C1	none
NC(=S)NNC(N)=S	none
COc1cccc(/C=N/NC(N)=S)c1OS(=O)(=O)c1ccccc1	Cruzain noTriton 5µM, Cruzain Triton 14µM
CCNc1nc(C#N)nc(N2CCCCC2)n1	none (no result: Cruzain noTriton, Cruzain Triton) | Papain inh 2.5µM
CCSc1nnc(NC(=O)c2ccc(Br)s2)s1	Cruzain noTriton 25µM | Papain inh inactive
N#Cc1nc(N2CCCCC2)nc(N2CCCCC2)n1	none (no result: Cruzain noTriton, Cruzain Triton) | Papain inh 2.2µM
O=C(NCc1ccc2c(c1)CCN2C(=O)c1ccncc1)c1ccccc1Cl	none
N#Cc1nc(-c2cccc3ccccc23)oc1NCCN1CCCCC1	Cruzain Triton 28µM
COc1cccc2c1Oc1ncccc1N(c1ccc(C(=O)NCc3cccc(C)c3)s1)C2	none
Cc1ccc(CNC(=O)c2ccc(N3CCCC3)c(NC(=O)Nc3ccc(F)c(Cl)c3)c2)cc1	Cruzain noTriton inconclusive
CCOC(=O)C1=C(CSc2nc(-c3ccccc3)ccc2C#N)OC(N)=C(C#N)C1c1ccc(OC)cc1 (centres undefined)	Cruzain noTriton 16µM
Cc1ccc(CN2CCSc3ccc(C(=O)Nc4cc(C)cc(C)c4)cc32)cc1	Cruzain noTriton 10µM
CCOC(=O)c1c(-c2ccccc2)oc2cc(Br)c(OCc3ccccc3)cc12	none
Fc1ccccc1COc1ccccc1/C=N/Nc1nc(N2CCCC2)nc(N2CCCC2)n1	Cruzain noTriton inconclusive
